Here are results for three substances from paper PMC12350791.

Test [1] addresses ATP-dependent RNA helicase DDX24 (UniProt Q9GZR7). The test can be described thus: cross-linking mass spectrometry.
The target of test [2] is Spectrin alpha chain, non-erythrocytic 1 (UniProt Q13813). The test is described as follows: cross-linking mass spectrometry.
The next test addresses T1, Twinfilin-2 (UniProt Q6IBS0).
T1 sequence: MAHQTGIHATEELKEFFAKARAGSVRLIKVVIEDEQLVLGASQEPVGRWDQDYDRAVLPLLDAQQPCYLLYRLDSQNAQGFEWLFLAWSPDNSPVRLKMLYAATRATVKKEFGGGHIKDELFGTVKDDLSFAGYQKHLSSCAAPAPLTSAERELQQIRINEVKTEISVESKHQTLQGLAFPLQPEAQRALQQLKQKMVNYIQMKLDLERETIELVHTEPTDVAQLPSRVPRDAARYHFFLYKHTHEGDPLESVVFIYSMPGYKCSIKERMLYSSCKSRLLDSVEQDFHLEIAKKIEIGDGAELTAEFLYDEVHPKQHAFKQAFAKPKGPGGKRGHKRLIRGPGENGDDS
The test is described as follows: cross-link between two proteins; cross-linking mass spectrometry.

For test [3], the target named is Superkiller complex protein 8 (UniProt Q9GZS3). Described as above.

On to “Large ribosomal subunit protein eL20, Q02543”, for which, in test [1], the “listed as a hit” value is listed as “yes”. Actin, cytoplasmic 1, P60709: the “listed as a hit” value (in test [2]; in the test with Twinfilin-2) was “yes” each time. With “RNA polymerase-associated protein CTR9 homolog, Q6PD62”, in test [3], the “listed as a hit” value is given as “yes”.
